Results: ChEMBL document CHEMBL1157539, “Thousands of chemical starting points for antimalarial lead identification” (Nature, 2010)
Whole data set: some 13,000 compounds, median “IFI” near 4, cut for the highest 2% near 17. The full list was thinned out, with the highest values kept by preference.

assay: GSK_TCMDC: Inhibition Frequency Index (IFI). The number of non-kinase HTS assays where a compound showed > 50 % inhibition, expressed as a percentage of the number of such assays in which the compound was tested; assay type: functional

SMILES	IFI [%]
CC(C)(C)c1ccc(C(=O)Nc2cccc(Nc3c(C(=O)NCc4cccc(C(F)(F)F)c4)cnc4c(O)cccc34)c2)cc1	3.68
CO/C(=C\C=C\c1cc2cc(Cl)c(Cl)cc2[nH]1)C(=O)NCCCN1CCN(c2cccc(Cl)c2)CC1	8.27
O=c1sn(-c2csc3ccccc23)c2ccccc12	18.5
COc1c(Br)cc(Br)cc1-c1ccc(CN2CC3CCC2CC3)[nH]1	21.1
CSc1ccc2ccccc2c1CNCCCCCCNCc1c(SC)ccc2ccccc12	12.3
CCc1c(CCNCCCCCCNCCc2ccc(OC)c(OC)c2CC)ccc(OC)c1OC	6.47
CCc1ccc(CN2CCC(CNC(=O)c3cc(-c4cccc(C(F)(F)F)c4)cs3)C2)cc1 (configuration not stated)	14
C[C@H](Cc1ccc(OCCCCCCOc2ccc(C[C@@H](C)NC[C@H](O)c3cccc(Cl)c3)cc2)cc1)NC[C@H](O)c1cccc(Cl)c1	16.9
CN(C)CCn1c(=N)n(CC(O)c2ccc(Cl)c(Cl)c2)c2ccccc21 (configuration not stated)	2.21
COc1ccc(N(c2nc(-c3cc(Cl)ccc3Cl)cs2)C2CCNC2)cc1 (configuration not stated)	20
Cc1cccc2nc(-c3ccc(-c4ccc(NC(=O)Nc5ccsc5)cc4)cc3)[nH]c12	8
NC(=O)COc1c(C2CCN(CCCCNC(=O)c3ccc(-c4ccc(Cl)cc4)c(O)c3)CC2)ccc2c1CCCC2	13.8
Cc1cc(=NN=Cc2ccc(Cl)cc2)c2ccccc2[nH]1	0.7
OC(CNc1ccnc(Nc2cccc(CCN3CCOCC3)c2)n1)c1ccccc1 (configuration not stated)	9.28
CC(NCCc1cccc(Cl)c1)C(O)c1ccc(OCCCCCCOc2ccc(C(O)C(C)NCCc3cccc(Cl)c3)cc2)cc1 (configuration not stated)	13
COc1ccc(-c2ccc(NC(=O)c3cccc(Cl)c3)cc2)cc1CN1CCN(C)CC1	7.84
COc1cccc(OC)c1CN1CCC(N(C)CCCCCCCCCN2CCC(OC(=O)Nc3ccccc3-c3ccccc3)CC2)CC1	17.3
Oc1ccc(CCNc2nc(NCc3ccccc3-c3ccc(F)cc3)nc(N3CCNCC3)n2)cc1	13.6
Nc1nccc2ccc(-c3cccc(OCc4ccccc4)c3)cc12	19.8
CCn1c(-c2nonc2N)nc2c(-c3cccc(NC(=O)Nc4ccc5c(c4)CCC5)c3)ncc(OCCCN)c21	14.8
c1ccc2[nH]c(-c3ccc(-c4ccc(CNCC5CCCO5)cc4)s3)nc2c1 (configuration not stated)	6.86
Cc1cc(OCCCNc2nc(NCCc3ccc(O)cc3)nc(N3CCNCC3)n2)c(Cl)c(C)c1Cl	18.5
COc1cccc(Nc2nccc(-c3c(-c4cccc(NC(=O)c5c(F)cccc5F)c4)nn4ccccc34)n2)c1	4.39

SMILES	IFI [%]
CCCCOc1ccc(C(=O)C(CCC(CNC(C)(C)C)C(=O)c2ccc(OCCCC)cc2)CNC(C)(C)C)cc1 (configuration not stated)	25.4
CCN(CC)CCCC(C)Nc1ccnc2ccc(OC)cc12 (configuration not stated)	0.73
CS(=O)(=O)NCCCNCc1ccc(-c2ccc(-c3nc4cc(F)ccc4[nH]3)cc2)cc1	5.94
O=C(NC1CCC(CCN2CCc3ccc(-c4cnccn4)cc3CC2)CC1)c1cccc(-n2cccn2)c1 (configuration not stated)	5.3
CN1CCC(NCc2cccc(-c3nn(C)c4nc(NC5CCCC5)ncc34)c2)CC1	9.09
CCN(CC)CCN(Cc1ccc(-c2ccc(C(F)(F)F)cc2)cc1)C(=O)Cn1c(/C=C/c2ccco2)nc(=O)c2ccccc21	5.52
CN(C)CC(=O)Nc1ccc(Nc2nccc(NCC(O)c3ccccc3)n2)cc1 (configuration not stated)	2.94
CC(C)NCc1ccc(-c2ccc(NC(=O)c3cccc(C#N)c3)cc2)cc1	8.16
Cc1cc(N[C@@H](Cc2ccccc2)C(=O)NCCOc2ccccc2)nc(NCCc2ccccc2)n1	16.3
O=[N+]([O-])c1cnc(Nc2ccccc2O)nc1Nc1ccccc1O	19.2
Cc1ccc2c(=NN=Cc3cccc(Cl)c3)cc(C)[nH]c2c1	10.1
NC1=NC2(CCCCC2)N(OCCCCCCc2ccccc2)C(N)=N1	23.9
CCCc1cccc(OC)c1OCCCON1C(N)=NC(N)=NC1(C)C	4.51
CCOC(=O)c1cccc(NC(=O)Nc2cccc(-c3ncc(OCCCN)c4c3nc(-c3nonc3N)n4CC)c2)c1	16.5
O=C(Nc1ccc(-c2nc3ccccc3[nH]2)cc1)c1ccc(N2CCCC2)c([N+](=O)[O-])c1	0.99
CC(C)(C(=O)Nc1ccc(N2CCC3(CCCN(CC4CC4)C3)CC2)c(Cl)c1)c1cccc(C(F)(F)F)c1	6.67
COc1cc(Cc2cnc(N)nc2N)cc(CC(C)O)c1O (configuration not stated)	0
N=C(N)Nc1nc(-c2ccc(NC(=N)N3CCC[C@H]3CN3CCCC3)cc2)cs1	2.17
COc1ccccc1CN1CCC(CNC(=O)c2cc(-c3ccc(N(C)C)cc3)cs2)C1 (configuration not stated)	13.7
Cc1ccc(Nc2cc(C)nn2-c2nc(C)cc(O)n2)cc1	12.3
Cc1ccccc1C1CCN(C2CCC(NC(=O)c3cc4cc(C(C)C)ccc4[nH]3)CC2)CC1 (configuration not stated)	19.6
O=C(NC(Nc1ccc([N+](=O)[O-])cc1)C(Cl)(Cl)Cl)c1ccc(Cl)cc1 (configuration not stated)	19.9
Cc1cc(N[C@@H](Cc2ccccc2)C(=O)NCc2cccc(F)c2)nc(NCC2CCCCC2)n1	27.9

SMILES	IFI [%]
O=C(Cn1cc(C(F)(F)F)cc(Cl)c1=O)N1CCN(S(=O)(=O)c2ccc(Cl)cc2)CC1	0
Cc1ccc2c(=O)cc(CCc3cccc(F)c3F)n(CC(=O)N(Cc3ccc(-c4ccc(C(F)(F)F)cc4)cc3)C3CCN(C)CC3)c2n1	8.51
CCn1c(-c2nonc2N)nc2c(-c3cccc(NC(=O)Nc4ccc(C#N)cc4)c3)ncc(OCCCN)c21	15.7
Cc1cc(N[C@@H](Cc2ccccc2)C(=O)NCc2cccc(F)c2)nc(Nc2ccccc2)n1	4.76
Cc1cc(N)c2cc(NC(=O)c3ccc4ccccc4c3)ccc2n1	6.08
CCOc1ccc2[nH]c(C)cc(=NN=Cc3ccccc3)c2c1	1.53
COc1ccc(OCCCON2C(=N)N=C(N)NC2(C)C)cc1	2.88
COc1c(C2CCN(CCCCNC(=O)c3ccc(-c4ccc(Cl)cc4)cc3)CC2)ccc2c1C(C)(C)CCC2(C)C	6.82
CN(C)C(CNC(=O)c1cc(-c2ccncc2)c(-c2ccc(NC(=O)Nc3cccc(Cl)c3)cc2)o1)c1ccccc1 (configuration not stated)	8.11
Cc1cc(=O)[nH]c(-n2nc(C)cc2NC(=O)C2(c3ccc(Cl)cc3)CCCC2)n1	19.2
Cc1cc(N[C@@H](CC(C)C)C(=O)NCc2cccc(F)c2)nc(NCC2CCCCC2)n1	18.6
COc1c(OC)c(OC)c2ccccc2c1CNCCCCCCNCc1c(OC)c(OC)c(OC)c2ccccc12	14.8
COc1ccc(-c2csc(C(=O)NC3CCC(N4CCC(c5ccccc5C)CC4)CC3)c2)cc1 (configuration not stated)	14
CC(C)NCC(=O)Nc1cccc(C(=O)Nc2cccc(C(F)(F)F)c2)c1	2.04
O=C(NC1CCN(Cc2ccsc2)CC1)c1ccc(-c2cccc(C(F)(F)F)c2)s1	16.7
CCc1cn(CC(=O)N(CCOc2ccc(-c3ccc(C(F)(F)F)cc3)cc2)CCN(CC)CC)c(SCc2ccc(F)cc2)nc1=O	6.34
Nc1nc(N)c2cc(C(F)(F)F)ccc2n1	1.65
Nc1c(I)cc(C(=O)Nc2ccc3nc4c(c(N)c3c2)CCCC4)cc1I	22.8
N=C(NCc1ccc(O)cc1)Nc1nc(-c2ccc(OCCCn3ccnc3)cc2)cs1	6.47
Nc1nccc2ccc(-c3ccsc3)cc12	10.1
CCC1CN2CCc3c([nH]c4ccccc34)[C@@H]2C[C@@H]1CC1NCCc2cc(OC)c(OC)cc21 (some centres not stated)	8.33
